The values below come from the OligoGym collection.

Among the targets are LIMK2; LINGO4; LIN54; LMO4; LIPA.
Assay in all cases: pooled miR-30 sensor sort-seq; sequence = guide strand
What all share (conditions): shRNA
Note: reference of the scale not given here.

Take ATCTGCTGTGAATAGCTGCTGG: in the assay with LIMK2, the sensor-assay potency score (higher = more potent) was -0.683. ATATCCAGTTCTCTAAGCCTTA returned a sensor-assay potency score (higher = more potent) with LINGO4 of -0.907. In the assay with LIN54, TTTACAAGCAAAACATTCGTAA had a sensor-assay potency score (higher = more potent) of -0.274. With TCACTCGCAGGAATCGACTGTC, the sensor-assay potency score (higher = more potent) with LMO4 was 0.214.

In the assay with LIPA, TACAAAGTAGTATTCGCCCTGC had a sensor-assay potency score (higher = more potent) of -0.272. Consider TTAACCATTAACAAGCATTGTA, for which, in the assay with LIPA, the sensor-assay potency score (higher = more potent) amounted to 0.00545.
